Source: PubChem BioAssay
NOMO-1 viab: NOMO-1 AML cell viability reduction, primary screen, STK33 inhibitor project, CellTiter-Glo luminescence; NOMO-1 AML viability, 72 h; inhibition, % (test concentration not listed); hit rate 7.5% among 37,000; in the data active = inhibition above about 80%; inconclusive = no clear call, values can overlap the other calls
MITF inhib: inhibitors of MITF, primary screen, MITF inhibitor project, cell-based, luminescence; TRPM1 promoter luciferase, 24 h; AID 2240, 2010; inhibition, % (no concentration beside the values); hit rate 0.28% among 37,000; in the data active = inhibition above about 85%; inconclusive = no clear call, values can overlap the other calls; inactive = below about 68%;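 note: human melanocyte line stably carrying TRPM1 promoter luciferase reporter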
ROS inducer: ROS inducers in U2OS cancer cells, primary screen, cell-based, H2DCF-DA fluorescence; U2OS ROS induction; ROS induction (% of piperlongumine), % at 10 µM; hit rate 2% among 46,000; in the data active = ROS induction above about 79%, passing the limit was not always enough; inconclusive = no clear call, values can overlap the other calls;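 note: 0% = DMSO vehicle median and 100% = reference compound median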
PD-1 reverse act: activators reversing PD-1 mediated T-cell inhibition, primary screen, luminescence, primary human CD4 T cells, PD-L1 beads | CellTiter-Glo 96 h | 29,000 tested, under 10 active | AID 2316, 2010 | activation, % (no concentration beside the values); call rule not given here;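 note: 0% = median vehicle wells and 100% = positive control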
YB-1 expr inh: inhibitors of YB-1 gene expression, primary screen, cell-based, fluorescence | delta delta Cp (YB-1 minus CDIP) (concentration not given with the values) | U2OS, qRT-PCR YB-1 vs CDIP delta delta Cp, 16 h; stronger effect = higher value; zero = DMSO, each unit about twofold | hit rate 0.37% among 30,000;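 active = delta delta Cp rounded down to an integer at or above 3, about 3 SD of DMSO wells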;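 note: higher means less YB-1 transcript or more CDIP transcript relative to DMSO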
The depositor's hits bear a star; ? = inconclusive; nt = no result shown. The full list was thinned out, with hits kept by preference.

SMILES	NOMO-1 viab	MITF inhib	ROS inducer	PD-1 reverse act	YB-1 expr inh
O=C(CC1(O)C(=O)N(Cc2ccccc2)c2ccccc21)c1cc2ccccc2oc1=O (configuration not stated)	104.6*	19.3	-10.1	-0.4	nt
Cc1ccc(S(=O)(=O)N(C)C[C@H]2Oc3ccc(NS(=O)(=O)c4cn(C)cn4)cc3CC(=O)N([C@H](C)CO)C[C@H]2C)cc1	-2.0	-6.4	40.5	-0.5	0.0864
O=C1C(=O)C(C2CCC(c3ccc(Cl)cc3)CC2)C(=O)c2ccccc21 (configuration not stated)	-6.0	14.0	-3.8	7.3	0.0634
Nc1cc(=O)[nH]c(S/C=C/c2ccccc2)n1	nt	nt	-5.2	nt	nt
Cc1c(C(=O)OC(C)C)sc2ncn(CC(=O)Nc3ccccc3C(F)(F)F)c(=O)c12	20.7	-5.1	nt	nt	nt
CC1=C(C#N)C(C(F)(F)F)(C(F)(F)F)N=C(C2CCCCC2)N1	141.0*	64.5	6.4	-1.9	-0.166
CC(C)NC(=O)N(C)C[C@H]1Oc2c(NS(=O)(=O)c3cn(C)cn3)cccc2C(=O)N([C@H](C)CO)C[C@H]1C	-11.1	-12.6	-3.5	2.9	11.8*
COc1ccc(NC(=O)Nc2ccc3c(c2)CC(=O)N([C@H](C)CO)C[C@@H](C)[C@@H](CN(C)Cc2ccc(C(F)(F)F)cc2)O3)cc1	90.2*	20.4	8.9	nt	0.0436
Cc1ccc(C(=O)CC2(O)C(=O)N(Cc3cccc4ccccc34)c3ccccc32)o1 (configuration not stated)	36.1	16.7	nt	nt	nt
COc1cc2c(cc1NC(=S)NCc1ccco1)oc1ccccc12	92.7*	-5.8	45.4	-9.8	nt
C[C@@H]1CCCCO[C@H](CN(C)CC2CCCCC2)[C@@H](C)CN([C@H](C)CO)C(=O)c2cc(NC(=O)Nc3ccc4c(c3)OCO4)ccc2O1	23.3	-6.1	21.4	nt	0.117
Cc1cccnc1NC(=S)Nc1ccc(S(N)(=O)=O)cc1	14.5	-70.9	nt	nt	nt
CCN1C2=C(C(=O)CC(C)(C)C2)C(c2ccc(OC)cc2)C2=C1CC(C)(C)CC2=O	51.2	-1.7	1.0	-1.2	0.0772
Cc1cc(I)ccc1NC(=O)CN(c1cc(Cl)ccc1C)S(C)(=O)=O	31.9	-4.6	1.5	-0.2	nt
O=C(CC1(O)C(=O)N(Cc2ccccc2)c2ccc(Cl)cc21)c1ccc2c(c1)OCCO2 (configuration not stated)	26.0	24.9	-3.5	0.7	nt
C[C@@H]1CN([C@@H](C)CO)C(=O)c2cccc(NC(=O)c3ccc(-c4nccs4)cc3)c2O[C@@H]1CN(C)Cc1ccc(-c2ccccc2)cc1	56.7	-5.4	66.7	-4.9	-0.125
C[C@H]1CN([C@@H](C)CO)C(=O)Cc2cc(NC(=O)NC3CCCCC3)ccc2O[C@@H]1CN(C)S(=O)(=O)c1cn(C)cn1	-22.7	0.9	108.8*	1.6	-0.349
O=C(CC1(O)C(=O)N(Cc2ccc(Cl)cc2)c2ccc(Cl)cc21)c1ccc2c(c1)OCCO2 (configuration not stated)	129.4*	28.6	12.9	-2.0	nt
C[C@H]1CN([C@@H](C)CO)C(=O)c2cccc(NC(=O)CCCCCC(=O)Nc3ccccc3N)c2O[C@@H]1CN(C)Cc1ccncc1	13.1	-35.5	2.0	1.4	-0.799
COc1ccc(S(=O)(=O)Nc2ccc3c(c2)CC(=O)N([C@H](C)CO)C[C@@H](C)[C@@H](CN(C)S(=O)(=O)c2c(C)noc2C)O3)cc1	6.6	-15.7	88.9*	-0.3	-0.116
CCc1c(C)c(C#N)c2nc3ccccc3n2c1NCCC(C)C	nt	nt	156.6*	nt	nt
COc1c(O)cc2c(c1O)C(=O)OC(C)C2O (configuration not stated)	12.4	1.7	-2.0	0.1	1.88
COc1ccc(Cn2c(-c3nonc3NC(C)=O)nc3ccccc32)cc1	44.8	13.1	-11.2	-0.7	nt
Cc1ccc(S(=O)(=O)Nc2cccc3c2O[C@H](CN(C)S(=O)(=O)c2ccc(C)cc2)[C@H](C)CN([C@H](C)CO)C3=O)cc1	34.3	-6.1	-0.4	1.1	0.402
CCOC(=O)N1CCN(C(=O)CNC(=S)N(Cc2cccs2)C2CCCCC2)CC1	nt	nt	2.0	nt	nt
SMILES	NOMO-1 viab	MITF inhib	ROS inducer	PD-1 reverse act	YB-1 expr inh
Cc1cccc(NC(=O)C(C)NS(=O)(=O)c2ccccc2)c1 (configuration not stated)	-1.2	12.0	-9.9	-1.6	nt
COC(=O)/C=C1/C(=O)N/C(=N\c2nc(C)cc(C)n2)N1c1cccc(C)c1	41.2	-15.3	102.8*	-0.1	-0.126
CC(=O)OC1CCC2C3CCc4cc(O)ccc4C3CCC12C (configuration not stated)	99.4*	11.8	?	nt	0.0216
Cc1c(CCNC(NC(=O)c2ccc(Cl)cc2)(C(F)(F)F)C(F)(F)F)c2ccccc2n1C	nt	nt	4.7	nt	nt
CCc1ccccc1NC(=O)CCCN1C(=O)c2ccccc2C1=O	16.0	-13.1	nt	nt	nt
COc1ccccc1N1CCN(c2nc(Nc3ccc(C)cc3)c3cnn(C)c3n2)CC1	nt	nt	29.5	nt	nt
C[C@H]1CN([C@@H](C)CO)C(=O)c2cc(NC(=O)Nc3ccc(C(F)(F)F)cc3)ccc2O[C@@H]1CN(C)CC1CCCCC1	58.8	-2.7	-4.1	-0.5	0.0443
C[C@H](CO)N1C[C@H](C)[C@H](CN(C)C(=O)Nc2cccc3ccccc23)Oc2ncc(-c3cc4ccccc4o3)cc2C1=O	nt	nt	115.3*	nt	0.483
COc1ccc(S(=O)(=O)Nc2ccc3c(c2)CC(=O)N([C@H](C)CO)C[C@@H](C)[C@@H](CN(C)Cc2ccc(C(F)(F)F)cc2)O3)cc1	119.3*	-1.0	37.1	-3.8	-0.203
Cc1ccc(S(=O)(=O)Nc2ccc3c(c2)C(=O)N([C@H](C)CO)C[C@H](C)[C@H](CN(C)S(=O)(=O)c2ccc(C)cc2)OCCCC[C@@H](C)O3)cc1	94.7*	31.7	19.4	-2.0	-0.936
O=C(N/N=C/c1ccc(-n2ccnc2)cc1)c1ccccn1	nt	nt	7.9	nt	-0.00943
CN1CCN(C(=O)CSc2c(-c3ccccc3)c3cc(Cl)ccc3[nH]c2=O)CC1	nt	nt	-1.8	nt	nt
C=CCNC(=O)[C@H]1[C@@H]2C(=O)O[C@@H](c3ccccc3)[C@@H](c3ccccc3)N2[C@@H](c2ccc(O)cc2)[C@]12C(=O)Nc1ccc(C#CCCO)cc12	nt	nt	-11.5	nt	0.111
CC(C)CCNc1cc(C(C)C)c(C#N)c2nc3ccccc3n12	nt	nt	197.4*	nt	nt
Clc1ccc(Sc2c(-c3ccccc3)nc3ncccn23)cc1	nt	nt	6.0	nt	nt
